Data from PubChem BioAssay (EPA / NIEHS).
Activity calls are given as the source filed them. The calls were made as follows: active = hit-call score of the fitted dose curve at least 0.9, where 1 is the maximum; inactive = score below 0.9.

Key:
[1] = read-out: Interleukin-8 (IL8), CXCL8 (gene 3576); test: BSK_CASM3C_IL8: BioMAP Diversity Plus: CASM3C Assay for Interleukin-8 (IL8) Biomarker Activity (AID 2283042); conditions: primary human coronary artery smooth muscle cells; actives raise or lower the signal;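 also: IL-8 protein level quantified by ELISA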
[2] = read-out: Human Leukocyte Antigen - DR isotype (HLADR), HLA-DRA (gene 3122); test: BSK_CASM3C_HLADR: BioMAP Diversity Plus: CASM3C Assay for Human Leukocyte Antigen - DR isotype (HLADR) Biomarker Activity (AID 2283043); conditions: primary human coronary artery smooth muscle cells; actives raise or lower the signal;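 also: cell-surface HLA-DR protein level quantified by ELISA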
[3] = read-out: Macrophage colony-stimulating factor (MCSF), CSF1 (gene 1435); test: BSK_CASM3C_MCSF: BioMAP Diversity Plus: CASM3C Assay for Macrophage colony-stimulating factor (MCSF) Biomarker Activity (AID 2283044); conditions: primary human coronary artery smooth muscle cells; actives raise or lower the signal;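 also: M-CSF protein amount quantified by ELISA after 24 h exposure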
[4] = read-out: Low-density lipoprotein receptor (LDLR), LDLR (gene 3949); test: BSK_CASM3C_LDLR: BioMAP Diversity Plus: CASM3C Assay for Low-density lipoprotein receptor (LDLR) Biomarker Activity (AID 2283045); conditions: primary human coronary artery smooth muscle cells; actives raise or lower the signal;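 also: LDLR protein level on the cell surface quantified by ELISA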
[5] = read-out: Monocyte Chemoattractant Protein-1 (MCP1), CCL2 (gene 6347); test: BSK_CASM3C_MCP1: BioMAP Diversity Plus: CASM3C Assay for Monocyte Chemoattractant Protein-1 (MCP1) Biomarker Activity (AID 2283046); conditions: primary human coronary artery smooth muscle cells; actives raise or lower the signal;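 also: MCP-1 level quantified by ELISA 24 h after dosing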
[6] = BSK_CASM3C_Proliferation: Cell Proliferation Assessment in the BioMAP Diversity Plus: CASM3C Assay (AID 2283047); conditions: primary human coronary artery smooth muscle cells;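 also: sulforhodamine B total protein stain as relative cell number at 560 nm; sub-confluent cells exposed 48 h before staining; fitted both ways against DMSO so gain or loss of cell number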
[7] = read-out: Monokine induced gamma interferon (MIG), CXCL9 (gene 4283); test: BSK_CASM3C_MIG: BioMAP Diversity Plus: CASM3C Assay for Monokine induced gamma interferon (MIG) Biomarker Activity (AID 2283048); conditions: primary human coronary artery smooth muscle cells; actives raise or lower the signal;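 also: MIG protein level measured by ELISA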
[8] = read-out: serum amyloid A (SAA), SAA1 (gene 6288); test: BSK_CASM3C_SAA: BioMAP Diversity Plus: CASM3C Assay for serum amyloid A (SAA) Biomarker Activity (AID 2283049); conditions: primary human coronary artery smooth muscle cells; actives raise or lower the signal;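 also: SAA protein level quantified by ELISA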
[9] = BSK_CASM3C_SRB: Viability Assessment in the BioMAP Diversity Plus: CASM3C Assay (AID 2283050); conditions: primary human coronary artery smooth muscle cells;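 also: total protein by SRB staining as cytotoxicity measure in parallel cultures; cells exposed to compound for 24 h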
[10] = read-out: Thrombomodulin, THBD (gene 7056); test: BSK_CASM3C_Thrombomodulin: BioMAP Diversity Plus: CASM3C Assay for Thrombomodulin Biomarker Activity (AID 2283051); conditions: primary human coronary artery smooth muscle cells; actives raise or lower the signal;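 also: thrombomodulin protein level measured by ELISA 24 h after dosing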

O=C(O)c1cn(-c2ccc(F)cc2)c2cc(N3CCNCC3)c(F)cc2c1=O
outcome [1]: inactive
outcome [2]: inactive
outcome [3]: inactive
outcome [4]: inactive
outcome [5]: inactive
outcome [6]: inactive
outcome [7]: inactive
outcome [8]: inactive
outcome [9]: inactive
outcome [10]: inactive

CC(C)c1ccc(C(C)C)cc1
outcome [1]: inactive
AC50 [2]: 25.9 µM (active)
AC50 [3]: 32.4 µM (active)
outcome [4]: inactive
AC50 [5]: 32.4 µM (active)
AC50 [6]: 31.4 µM (active)
AC50 [7]: 31.3 µM (active)
outcome [8]: inactive
AC50 [9]: 30.6 µM (active)
outcome [10]: inactive

CN(CCOc1ccc(CC2SC(=O)NC2=O)cc1)c1ccccn1 (stereo not drawn)
outcome [1]: inactive
outcome [2]: inactive
outcome [3]: inactive
AC50 [4]: 4.98 µM (active)
outcome [5]: inactive
outcome [6]: inactive
outcome [7]: inactive
outcome [8]: inactive
outcome [9]: inactive
outcome [10]: inactive

Cc1cc(C2(c3cc(C)c(O)cc3C)OS(=O)(=O)c3ccccc32)c(C)cc1O
outcome [1]: inactive
outcome [2]: inactive
outcome [3]: inactive
outcome [4]: inactive
outcome [5]: inactive
outcome [6]: inactive
outcome [7]: inactive
outcome [8]: inactive
outcome [9]: inactive
outcome [10]: inactive

CCC(=O)OCc1ccccc1
outcome [1]: inactive
outcome [2]: inactive
outcome [3]: inactive
outcome [4]: inactive
outcome [5]: inactive
outcome [6]: inactive
outcome [7]: inactive
outcome [8]: inactive
outcome [9]: inactive
outcome [10]: inactive

CC1CCC(C(C)CS)CC1S (stereo not drawn)
AC50 [1]: 20 µM (active)
AC50 [2]: 35.8 µM (active)
AC50 [3]: 22.3 µM (active)
AC50 [4]: 20 µM (active)
AC50 [5]: 30.9 µM (active)
AC50 [6]: 29.6 µM (active)
AC50 [7]: 36.5 µM (active)
AC50 [8]: 20 µM (active)
AC50 [9]: 29.7 µM (active)
AC50 [10]: 29.1 µM (active)

CNC[C@H](O)c1cccc(O)c1
outcome [1]: inactive
outcome [2]: inactive
outcome [3]: inactive
outcome [4]: inactive
outcome [5]: inactive
outcome [6]: inactive
outcome [7]: inactive
outcome [8]: inactive
outcome [9]: inactive
outcome [10]: inactive

CCCCCCCCCC=O
outcome [1]: inactive
outcome [2]: inactive
outcome [3]: inactive
outcome [4]: inactive
outcome [5]: inactive
outcome [6]: inactive
outcome [7]: inactive
outcome [8]: inactive
outcome [9]: inactive
outcome [10]: inactive

CC(=O)O[C@]1(C(C)=O)CC[C@H]2[C@@H]3C[C@H](C)C4=CC(=O)CC[C@]4(C)[C@H]3CC[C@@]21C
AC50 [1]: 0.0082 µM (active)
outcome [2]: inactive
outcome [3]: inactive
AC50 [4]: 14.7 µM (active)
AC50 [5]: 0.604 µM (active)
outcome [6]: inactive
outcome [7]: inactive
AC50 [8]: 0.0082 µM (active)
outcome [9]: inactive
outcome [10]: inactive

c1ccc2c(c1)c1cccc3ccc4cccc2c4c31
outcome [1]: inactive
outcome [2]: inactive
outcome [3]: inactive
outcome [5]: inactive
outcome [6]: inactive
outcome [7]: inactive
outcome [8]: inactive
outcome [9]: inactive
outcome [10]: inactive

O=C(O)C[C@H](O)C[C@H](O)/C=C/c1c(C2CC2)nc2ccccc2c1-c1ccc(F)cc1
outcome [1]: inactive
outcome [2]: inactive
AC50 [3]: 0.0636 µM (active)
outcome [4]: inactive
AC50 [5]: 0.0117 µM (active)
AC50 [6]: 0.129 µM (active)
outcome [7]: inactive
outcome [8]: inactive
outcome [9]: inactive
AC50 [10]: 0.0287 µM (active)

O=[N+]([O-])c1cc(C(F)(F)F)ccc1Cl
outcome [1]: inactive
outcome [2]: inactive
outcome [3]: inactive
outcome [4]: inactive
outcome [5]: inactive
outcome [6]: inactive
outcome [7]: inactive
outcome [8]: inactive
outcome [9]: inactive
outcome [10]: inactive

OC1OC[C@@H](O)[C@H](O)[C@H]1O (stereo partly drawn)
outcome [1]: inactive
outcome [2]: inactive
outcome [3]: inactive
outcome [4]: inactive
outcome [5]: inactive
outcome [6]: inactive
outcome [7]: inactive
outcome [8]: inactive
outcome [9]: inactive
outcome [10]: inactive

NCCNCCN
outcome [1]: inactive
outcome [2]: inactive
outcome [3]: inactive
outcome [4]: inactive
outcome [5]: inactive
outcome [6]: inactive
outcome [7]: inactive
outcome [8]: inactive
outcome [9]: inactive
outcome [10]: inactive

CCCCC(CC)COCCC#N (stereo not drawn)
outcome [1]: inactive
outcome [2]: inactive
outcome [3]: inactive
AC50 [4]: 0.151 µM (active)
outcome [5]: inactive
outcome [6]: inactive
outcome [7]: inactive
outcome [8]: inactive
outcome [9]: inactive
outcome [10]: inactive

COC(=O)c1ccc(C)cc1
outcome [1]: inactive
outcome [2]: inactive
outcome [3]: inactive
outcome [4]: inactive
outcome [5]: inactive
outcome [6]: inactive
outcome [7]: inactive
outcome [8]: inactive
outcome [9]: inactive
outcome [10]: inactive

CCc1c(C)cc(N)c(CC)c1N
outcome [1]: inactive
outcome [2]: inactive
outcome [3]: inactive
outcome [4]: inactive
outcome [5]: inactive
outcome [6]: inactive
outcome [7]: inactive
outcome [8]: inactive
outcome [9]: inactive
outcome [10]: inactive

N#Cc1ccc(CC(=NNC(=O)Nc2ccc(OC(F)(F)F)cc2)c2cccc(C(F)(F)F)c2)cc1
outcome [1]: inactive
outcome [2]: inactive
outcome [3]: inactive
outcome [4]: inactive
outcome [5]: inactive
outcome [6]: inactive
outcome [7]: inactive
outcome [8]: inactive
outcome [9]: inactive
outcome [10]: inactive

CC1COc2ccccc2N1C(=O)C(Cl)Cl (stereo not drawn)
outcome [1]: inactive
AC50 [2]: 2.96 µM (active)
AC50 [3]: 0.0828 µM (active)
outcome [4]: inactive
outcome [5]: inactive
AC50 [6]: 8.84 µM (active)
outcome [7]: inactive
outcome [8]: inactive
AC50 [9]: 5.64 µM (active)
outcome [10]: inactive

C=C[Si](OCC)(OCC)OCC
outcome [1]: inactive
outcome [2]: inactive
outcome [3]: inactive
outcome [4]: inactive
outcome [5]: inactive
outcome [6]: inactive
outcome [7]: inactive
outcome [8]: inactive
outcome [9]: inactive
outcome [10]: inactive

Cc1ccc(O)c(C(C)(C)C)c1
outcome [1]: inactive
AC50 [2]: 26.8 µM (active)
outcome [3]: inactive
outcome [4]: inactive
AC50 [5]: 33.4 µM (active)
AC50 [6]: 29.1 µM (active)
AC50 [7]: 33.2 µM (active)
outcome [8]: inactive
AC50 [9]: 24.6 µM (active)
outcome [10]: inactive

CCCCC/C=C/C=C/C=O
outcome [1]: inactive
AC50 [2]: 23.7 µM (active)
AC50 [3]: 20 µM (active)
outcome [4]: inactive
AC50 [5]: 36.1 µM (active)
AC50 [6]: 30.3 µM (active)
outcome [7]: inactive
outcome [8]: inactive
AC50 [9]: 32.3 µM (active)
outcome [10]: inactive

CC[Si](OC(C)=O)(OC(C)=O)OC(C)=O
outcome [1]: inactive
outcome [2]: inactive
outcome [3]: inactive
outcome [4]: inactive
outcome [5]: inactive
outcome [6]: inactive
outcome [7]: inactive
outcome [8]: inactive
outcome [9]: inactive
outcome [10]: inactive

c1ccc2sc(SN(C3CCCCC3)C3CCCCC3)nc2c1
outcome [1]: inactive
outcome [2]: inactive
outcome [3]: inactive
outcome [4]: inactive
outcome [5]: inactive
AC50 [6]: 0.117 µM (active)
outcome [7]: inactive
outcome [8]: inactive
outcome [9]: inactive
AC50 [10]: 3 µM (active)

CCCCC(CC)COC(=O)/C=C\C(=O)OCC(CC)CCCC (stereo not drawn)
outcome [1]: inactive
outcome [2]: inactive
outcome [3]: inactive
outcome [4]: inactive
outcome [5]: inactive
outcome [6]: inactive
outcome [7]: inactive
outcome [8]: inactive
outcome [9]: inactive
outcome [10]: inactive

O=C(O)c1cn(C2CC2)c2cc(N3CCNCC3)c(F)cc2c1=O
outcome [1]: inactive
outcome [2]: inactive
outcome [4]: inactive
outcome [5]: inactive
outcome [6]: inactive
outcome [7]: inactive
outcome [8]: inactive
outcome [9]: inactive
outcome [10]: inactive
